This is part of a sample that, as a whole, favours compounds with a hit. Of some 83,000 tested, about 20% had one in any assay.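 Treatment: one concentration, 48 hours, 96-well format. Scoring: percent growth, with anything below 10 considered active.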 The source made the active and inactive calls.

The test system of the assay is MDA-MB-468 breast. As to the kind of experiment: NCI-60 one-dose screen, 48 h (100 = growth as untreated, 0 = no growth, -100 = all killed). The note with it: 10 µM unless noted.
As for `CCOC(=O)/C=C1\S/C(=N\Nc2ccc([N+](=O)[O-])cc2[N+](=O)[O-])N(Cc2ccccc2)C1=O`, the growth is 84.2% (inactive).
Then `C#Cc1nc(Nc2cc(C)[nH]n2)c2ccccc2n1`, with -23.2% (active).
Then `c1csc([C@@H]2C[C@@H]3Cc4ccc5ccccc5c4N2O3)c1`, with 99.2% (inactive).
For the compound `CCOC(=O)c1nn(C2CCCCO2)c2ccc(NC(=O)CSc3nc4ccccc4c(=O)[nH]3)cc12` (configuration not stated), the growth was 95.7% (inactive).
In the case of `CCOC(=O)COc1ccc2c(c1)O/C(=C\c1ccc(O)cc1)C2=O` it was 91.9% (inactive).
In the case of `O=C(CCc1nnc2sc(-c3cc(O)c(O)c(O)c3)nn12)c1nc2ccccc2[nH]1` it was 86.8% (inactive); in that of `O=C(CBr)OCc1ccc([N+](=O)[O-])o1`, 109% (inactive).
In the case of `O=[N+]([O-])c1ccc2ncccc2c1Cl` it was -2.71% (active).
On to `S=C1SCN(CCc2ccccc2)CN1CCc1ccccc1`, for which the growth is 9.02% (active).
With `O=C1CSC(c2ccccc2O)N1c1nnc(Cn2cnnc2)o1` (configuration not stated), the growth was 96.2% (inactive).
In the case of `C#COc1cccc(Nc2c(C#N)cnc3ncc(NC(=O)CCl)cc23)c1` it was 3.39% [6.25 µM] (active); in that of `NS(=O)(=O)c1ccc(-n2cc(CN3CCNCC3)nn2)cc1`, -22.4% (active).
In the case of `COC(=O)c1c[n+]([O-])ccc1OC` it was 106% (inactive); in that of `COc1ccc2nc(NC(=O)c3cc(-c4ccc(F)cc4)n4nc(-c5ccccc5)cc4n3)sc2c1`, 103% (inactive).
Then `NC(=O)CN1C(=O)c2ccccc2C1=O`, with 107% (inactive).
In the case of `COC(=O)c1cc(C(=O)OC)cc([N+](=O)[O-])c1`, the growth was 107% (inactive).
For the compound `CCCCN1CCN(c2ccc3nc(-c4ccc5nc(-c6ccc(OC)c(OC)c6)[nH]c5c4)[nH]c3c2)CC1`, the growth is -74.9% (active).
In the case of `O=C(/C=C\c1cc(Br)ccc1O)/C=C/c1cc(Br)ccc1O` it was -65% (active).
Then `C#C[C@]1(O)CC[C@H]2[C@@H]3CC=C4c5sc(-c6ccc(C)cc6)nc5CC[C@]4(C)[C@H]3CC[C@@]21C`, with 84.4% (inactive); and `O=c1oc2ccc(Br)cc2c(=O)n1-c1ccc(Br)cc1F`, with -11.7% (active); and `O=CN1N=C(c2ccc(Nc3ccnc4cc(Cl)ccc34)cc2)CC1c1ccc(Cl)cc1` (configuration not stated), with -0.669% (active).
For `C1=Cc2ccccc2N(c2nnc(-c3ccccc3)o2)c2ccccc21`, the growth is 98.7% (inactive).
On to `COc1cc2oc(-c3cccc(NC(=O)c4cc(N)ccc4Cl)c3)cc(=O)c2c(OC)c1OC`, for which the growth is 95.3% (inactive).
Then `O=C(CCN1CCCC1)Nc1ccc2c(NCCCc3ccccc3)c3ccccc3nc2c1`, with -38.5% (active); and `OCC1OC(n2cnc3c(=S)nc[nH]c32)C(O)C1O` (configuration not stated), with -6.42% (active).
In the case of `CCc1c(C(=O)NCc2c(O)ccc3cccc(O)c23)[nH]c(C)c1C(C)=O` it was 18.5% (inactive).
In the case of `CCOc1cc2c(Cl)ncnc2c(OCC)c1OCC` it was -51.3% (active); in that of `COc1cc(OC)c2ccc(=O)oc2c1`, 103% (inactive); in that of `CCCCCCn1c(=N)n(CC(O)COc2cccc(C)c2)c2ccccc21` (configuration not stated), -68.7% (active).
Regarding `Cc1cccc(C)c1Nc1nnc(-c2ccc(F)cc2)o1`, the growth is 102% (inactive).
Then `Cn1ccnc1C(=O)/C=C/C=C/c1ccc(C(=O)Nc2ccc(F)cc2)cc1`, with 35.3% (inactive).
In the case of `NC(C(=O)O)C(O)c1ccc(OCc2ccccc2)c(OCc2ccccc2)c1` (configuration not stated) it was 104% (inactive).
In the case of `CN(C)CCCOc1c(Br)cc(/C=C/C(=O)N(C)CCc2cc(Br)c(OCCCN(C)C)c(Br)c2)cc1Br` it was 91.4% (inactive); in that of `C[C@]12CC[C@H]3[C@@H](CCC4=CC(=O)CC[C@@]43C)[C@@H]1CC[C@@H]2c1csc(N)n1`, 28.4% (inactive).
Take `CCCCC/C=C/CCC(=O)N[C@H]1[C@H](Oc2c3cc4cc2Oc2ccc(cc2Cl)[C@@H](O[C@@H]2O[C@H](CO)[C@@H](O)[C@H](O)[C@H]2NC(C)=O)[C@@H]2NC(=O)[C@H](NC(=O)[C@@H]4NC(=O)[C@H]4NC(=O)[C@@H](Cc5ccc(c(Cl)c5)O3)NC(=O)[C@@H](N)c3ccc(O)c(c3)Oc3cc(O)cc4c3)c3ccc(O)c(c3)-c3c(O[C@H]4O[C@H](CO)[C@@H](O)[C@H](O)[C@@H]4O)cc(O)cc3[C@H](C(=O)O)NC2=O)O[C@H](CO)[C@H](O)[C@@H]1O`: the growth was 110% (inactive).
In the case of `O=c1cc(C2NNC(=S)N2)c2ccc3ccccc3c2o1` (configuration not stated) it was 128% (inactive); in that of `CNCc1cccc2c1OCCOCCN(C)C(=O)CN(C)S(=O)(=O)c1ccc(cc1)-c1cnc(N)c(n1)C(=O)N2`, -49.3% (active).
